According to PubChem BioAssay AID1159580 (chemical genetic matrix, 2015):
Where “and” joins values, the source holds several entries; their conditions need not be identical. Identical values can stand only once. About 2,000 (36%) of roughly 5,500 compounds were called active. About 18% were inconclusive and are not listed. No stated cut-off is given here; in the data, active means normalized growth mostly below about 0.91 (no sharp cut-off); inconclusive means no clear call, values can overlap the other calls; inactive means mostly above about 0.92. The list shows a part of the results.

Experiment: chemical genetic growth profiling, strain panel (AID 1159580);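 further: tested at 20 µM; growth read once vehicle control cultures reached saturation at 30 °C; 1 = growth at the plate median or of vehicle wells; lower values mean less growth of the strain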
Settings: S. cerevisiae deletion strains, growth OD
[1] = locus YJR075W, strain HOC1, hits give low values
[2] = locus YNL128W, strain TEP1, hits give low values
[3] = locus YNL322C, strain KRE1, hits give low values

Measured: normalized growth

O=C(O)/C=C/C(=O)O
inactive: locus YAL040C, strain CLN3, hits give low values 1.02 | locus YCL061C, strain MRC1 (second series), hits give low values 1.01 | locus YDR363W, strain ESC2, hits give low values 1.01 | locus YER002W, strain NOP16, hits give low values 1.04 | [1] 1.01 | [2] 1.01 | locus YNL175C, strain NOP13, hits give low values 1.01 | locus YNL197C, strain WHI3, hits give low values 1 | locus YNL224C, strain SQS1, hits give low values 1 | [3] 1.02 | locus YOR083W, strain WHI5 (second series), hits give low values 1 | locus YPL055C, strain LGE1, hits give low values 1.02

COC(=O)/C=C/C(C)=C/C=C/C(C)=C/C=C/C=C(C)/C=C/C=C(C)/C=C/C(=O)O
active: locus YLR113W, strain HOG1, hits give low values 0.844
inactive: locus YAL013W, strain DEP1, hits give low values 1 | locus YAL021C, strain ccr4, hits give low values 1.02 | locus YAL026C, strain drs2, hits give low values 1.02 | locus YAL030W, strain snc1, hits give low values 1.02 | locus YBL061C, strain skt5, hits give low values 1.04 | locus YBR009C, strain hhf1, hits give low values 1.02 | locus YBR021W, strain FUR4, hits give low values 1.03 | locus YBR023C, strain chs3, hits give low values 1.03 | locus YBR171W, strain sec66, hits give low values 1.03 | locus YBR229C, strain ROT2, hits give low values 1.02 | locus YBR231C, strain swc5, hits give low values 1.02 | locus YBR279W, strain paf1, hits give low values 0.988 | locus YCL011C, strain gbp2, hits give low values 1.02 | locus YCL016C, strain dcc1, hits give low values 1.02 | locus YCL029C, strain bik1, hits give low values 1.01 | locus YCL061C, strain MRC1, hits give low values 1.02 | locus YCL069W, strain vba3, hits give low values 1.02 | locus YCR088W, strain abp1, hits give low values 1.02 | locus YDL005C, strain med2, hits give low values 1.01 | locus YDL035C, strain GPR1, hits give low values 1.02 | locus YDL040C, strain nat1, hits give low values 1.01 | locus YDL074C, strain BRE1, hits give low values 1 | locus YDL101C, strain DUN1, hits give low values 1.02 | locus YDL134C, strain PPH21, hits give low values 1.04 | locus YDL185W, strain tfp1, hits give low values 1.02 | locus YDL192W, strain arf1, hits give low values 1.01 | locus YDR001C, strain nth1, hits give low values 1.03 | locus YDR069C, strain doa4, hits give low values 1.04 | locus YDR101C, strain arx1, hits give low values 0.997 | locus YDR137W, strain rgp1, hits give low values 1.05 | locus YDR150W, strain NUM1, hits give low values 1.02 | locus YDR159W, strain sac3, hits give low values 1.05 | locus YDR162C, strain NBP2, hits give low values 1.03 | locus YDR195W, strain ref2 0.993 | locus YDR297W, strain sur2, hits give low values 1.03 | locus YDR318W, strain mcm21, hits give low values 1 | locus YDR334W, strain swr1, hits give low values 1.02 | locus YDR335W, strain msn5, hits give low values 1.02 | locus YDR388W, hits give low values 0.998 | locus YDR392W, strain spt3, hits give low values 1.03 | locus YDR502C, strain sam2, hits give low values 1.01 | locus YEL003W, strain gim4, hits give low values 1.02 | locus YEL037C, strain rad23, hits give low values 1.02 | locus YEL061C, strain CIN8 (second series), hits give low values 1.01 | locus YEL061C, strain CIN8, hits give low values 1.01 | locus YER015W, strain faa2, hits give low values 1.02 | locus YER016W, strain bim1, hits give low values 1.01 | locus YER110C, hits give low values 0.989 | locus YER111C, strain swi4, hits give low values 1.02 | locus YER155C, strain BEM2 (second series), hits give low values 1.03 | locus YER155C, strain BEM2, hits give low values 0.994 | locus YER167W, strain BCK2, hits give low values 1.01 | locus YFR010W, strain ubp6, hits give low values 1.02 | locus YGL078C, strain dbp3, hits give low values 0.993 | locus YGL086W, strain mad1, hits give low values 0.986 | locus YGL167C, strain pmr1, hits give low values 1.03 | locus YGL173C, strain kem1, hits give low values 1.02 | locus YGL227W, strain vid30, hits give low values 1.03 | locus YGL240W, strain doc1, hits give low values 1.02 | locus YGL248W, strain PDE1, hits give low values 1.02 | locus YGL253W, strain hxk2, hits give low values 1.02 | locus YGR078C, strain PAC10, hits give low values 1.03 | locus YGR135W, strain pre9, hits give low values 1 | locus YGR252W, strain gcn5, hits give low values 0.983 | locus YHR013C, strain ard1, hits give low values 1.01 | locus YHR027C, strain rpn1, hits give low values 1.03 | locus YHR030C, strain SLT2, hits give low values 1.02 and 0.885 | locus YHR079C, strain IRE1 (second series), hits give low values 0.986 | locus YHR079C, strain IRE1, hits give low values 0.897 | locus YHR094C, strain hxt1, hits give low values 0.994 | locus YHR129C, strain ARP1, hits give low values 1.01 | locus YHR142W, strain chs7, hits give low values 1.03 | locus YHR200W, strain rpn10, hits give low values 1.01 | locus YIL066C, strain RNR3, hits give low values 1.03 | locus YIL073C, strain SPO22, hits give low values 1.01 | locus YIL125W, strain kgd1, hits give low values 0.997 | locus YIR030C, strain dcg1, hits give low values 0.995 | locus YJL092W, strain hpr5, hits give low values 1.03 | locus YJL095W, strain BCK1 (second series), hits give low values 1.02 | locus YJL095W, strain BCK1, hits give low values 1.04 and 0.924 | locus YJL115W, strain asf1, hits give low values 1.01 | locus YJL129C, strain trk1, hits give low values 1.02 | locus YJL134W, strain LCB3, hits give low values 1.01 | locus YJL154C, strain vps35, hits give low values 1.01 | locus YJL164C, strain tpk1, hits give low values 1.03 | locus YJL166W, strain qcr8, hits give low values 1.03 | locus YJL168C, strain set2, hits give low values 0.994 | locus YJL187C, strain SWE1 (second series), hits give low values 1.03 | locus YJL187C, strain SWE1, hits give low values 1.02 | locus YJR043C, strain POL32, hits give low values 1.03 | locus YJR066W, strain TOR1, hits give low values 0.898 | [1] 1.04 | locus YKL009W, strain mrt4, hits give low values 0.996 | locus YKL068W, hits give low values 1.01 | locus YKL085W, strain MDH1 (second series), hits give low values 0.989 | locus YKL085W, strain MDH1, hits give low values 0.989 | locus YKL160W, strain elf1, hits give low values 1.02 | locus YKL190W, strain CNB1, hits give low values 1.01 | locus YKR001C, strain vps1, hits give low values 1.01 | locus YKR026C, strain gcn3, hits give low values 1.02 | locus YKR091W, strain srl3, hits give low values 1.02 | locus YLL001W, strain dnm1, hits give low values 1.02 | locus YLL026W, hits give low values 1.02 | locus YLL041C, strain sdh2, hits give low values 1.02 | locus YLR027C, strain aat2, hits give low values 1.02 | locus YLR039C, strain RIC1, hits give low values 1.08 | locus YLR058C, strain SHM2, hits give low values 1.01 | locus YLR102C, strain apc9, hits give low values 0.988 | locus YLR221C, strain rsa3, hits give low values 1.02 | locus YLR258W, strain gsy2, hits give low values 1.02 | locus YLR262C, strain YPT6 (second series), hits give low values 1.06 | locus YLR262C, strain YPT6, hits give low values 1.04 | locus YLR268W, strain sec22, hits give low values 1.02 | locus YLR320W, strain mms22, hits give low values 1.04 | locus YLR330W, strain CHS5, hits give low values 1.02 | locus YLR342W, strain FKS1 (second series), hits give low values 1.01 | locus YLR342W, strain FKS1, hits give low values 1.03 | locus YLR357W, strain rsc2, hits give low values 1.02 | locus YLR370C, strain arc18, hits give low values 1.02 | locus YLR371W, strain rom2, hits give low values 0.988 | locus YLR384C, strain iki3, hits give low values 1.02 | locus YLR418C, strain cdc73, hits give low values 1.01 | locus YML016C, strain PPZ1, hits give low values 1.02 | locus YML032C, strain rad52, hits give low values 0.982 | locus YML120C, strain ndi1, hits give low values 1.02 | locus YML124C, strain tub3, hits give low values 0.996 | locus YMR058W, strain fet3, hits give low values 1.03 | locus YMR078C, strain ctf18, hits give low values 0.993 | locus YMR125W, strain sto1, hits give low values 1.01 | locus YMR129W, hits give low values 1.02 | locus YMR205C, strain PFK2, hits give low values 1.03 | locus YMR223W, strain ubp8, hits give low values 1.01 | locus YMR231W, strain pep5, hits give low values 1.01 | locus YMR263W, strain SAP30, hits give low values 1.02 | locus YMR307W, strain GAS1, hits give low values 1.04 | locus YNL067W, strain RPL9B, hits give low values 1.02 | locus YNL071W, strain lat1, hits give low values 1.02 | [2] 1.01 | locus YNL183C, strain NPR1, hits give low values 0.908 | locus YNL209W, strain ssb2, hits give low values 1.02 | locus YNL233W, strain BNI4, hits give low values 1.03 | locus YNL248C, strain rpa49, hits give low values 1.01 | locus YNL250W, strain rad50, hits give low values 0.986 | locus YNL271C, strain bni1, hits give low values 0.998 | locus YNL298W, strain CLA4, hits give low values 0.991 | locus YNL307C, strain MCK1, hits give low values 1 | locus YNL322C, strain KRE1 (second series), hits give low values 1.02 | [3] 1.01 | locus YNR049C, strain mso1, hits give low values 1.02 | locus YNR052C, strain pop2, hits give low values 0.998 | locus YOL006C, strain TOP1, hits give low values 1.11 | locus YOL012C, strain htz1 1.19 | locus YOL147C, strain pex11, hits give low values 0.996 | locus YOR001W, strain rrp6, hits give low values 1.02 | locus YOR061W, strain CKA2, hits give low values 1.02 | locus YOR069W, strain VPS5, hits give low values 1.01 | locus YOR070C, strain gyp1, hits give low values 1.02 | locus YOR080W, strain dia2, hits give low values 1.02 | locus YOR083W, strain WHI5, hits give low values 1.01 | locus YOR106W, strain vam3, hits give low values 1.02 | locus YOR136W, strain idh2, hits give low values 1 | locus YOR144C, strain elg1, hits give low values 1 | locus YOR184W, strain ser1, hits give low values 1.01 | locus YOR231W, strain MKK1, hits give low values 0.901 | locus YOR265W, strain rbl2, hits give low values 1.02 | locus YOR270C, strain vph1, hits give low values 0.954 | locus YOR290C, strain snf2, hits give low values 1.02 | locus YOR316C, strain cot1, hits give low values 0.989 | locus YPL051W, strain arl3, hits give low values 1.02 | locus YPL078C, strain atp4, hits give low values 1.02 | locus YPL106C, strain sse1, hits give low values 1.05 | locus YPL240C, strain hsp82, hits give low values 1.03 | locus YPL256C, strain CLN2, hits give low values 0.894 | locus YPR119W, strain clb2, hits give low values 1 | locus YPR141C, strain kar3, hits give low values 0.995 | locus YPR163C, strain tif3, hits give low values 1 | locus YPR167C, strain met16, hits give low values 0.996 | strain wtn01, hits give low values 1.01
